Screens from PubChem.
Most compounds without a hit are left out; they make up all but 9.7% or so of the library.
BAP1 block = blocks human BAP1 ubiquitin-AMC hydrolysis | Q92560 | recombinant BAP1, Ub-AMC hydrolysis fluorescence kinetic; hits give low values | calls only at 20 µM | hit rate 0.48% among 72,000;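 active = activity remaining at or below 50% of control, provided the compound also passes the data quality filters; inactive = the rest, including low values that fail the filters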;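 also: 100% = DMSO wells rate and 0% = substrate alone blank rate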
Target sequence (Q92560 whole entry, looked up): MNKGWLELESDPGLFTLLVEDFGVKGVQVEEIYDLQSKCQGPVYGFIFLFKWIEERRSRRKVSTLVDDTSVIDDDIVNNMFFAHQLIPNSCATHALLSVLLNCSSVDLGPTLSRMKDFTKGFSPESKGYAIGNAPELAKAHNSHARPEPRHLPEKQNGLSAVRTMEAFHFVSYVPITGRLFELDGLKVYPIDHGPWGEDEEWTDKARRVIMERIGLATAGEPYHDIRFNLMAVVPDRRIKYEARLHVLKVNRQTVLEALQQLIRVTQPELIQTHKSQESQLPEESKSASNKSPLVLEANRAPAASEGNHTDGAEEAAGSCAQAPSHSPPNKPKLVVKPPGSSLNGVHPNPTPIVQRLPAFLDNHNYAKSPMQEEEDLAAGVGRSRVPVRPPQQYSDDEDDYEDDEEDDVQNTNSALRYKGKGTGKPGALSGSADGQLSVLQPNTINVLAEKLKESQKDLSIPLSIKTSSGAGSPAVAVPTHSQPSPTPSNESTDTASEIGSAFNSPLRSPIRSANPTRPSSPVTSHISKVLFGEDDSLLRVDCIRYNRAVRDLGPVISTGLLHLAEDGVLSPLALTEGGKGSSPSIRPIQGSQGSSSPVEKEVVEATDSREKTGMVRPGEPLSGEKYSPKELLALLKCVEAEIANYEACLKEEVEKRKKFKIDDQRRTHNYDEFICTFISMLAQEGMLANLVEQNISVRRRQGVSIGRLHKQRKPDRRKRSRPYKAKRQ
WNV NS2B-NS3 inh = blocks West Nile virus NS2B-NS3 protease activity | WNV NS2B-NS3 protease, fluorogenic substrate Ex360/Em465; hits give low values | hit rate 0.18% among 65,000 | AID 577 | P06935 | z-score (concentration not given with the values); in the data active = z-score below about -3
M1 antag = antagonists of rat M1 muscarinic receptor; P08482; CHO-M1 cells, Fluo-4 calcium, ACh EC80 antagonist mode; hits give low values; B-score at 10 µM; hit rate 3.4% among 64,000;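 active = calcium fluorescence response, raw or row-and-column corrected B-score, differing from the plate sample mean either way at a set confidence level, mostly lower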
Fluor 339 460 = intrinsic fluorescence of library compounds, ex339/em460 – biochemical, MLSMR library, data from DPM-DC assay, artefact control, profiling panel. fluorescence fold increase at 10 µM. hit rate 5.5% among 65,000. AID 709. compound autofluorescence, ex339/em460 nm, NADH buffer; hits give high values; 1 = no-compound wells, NADH background;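 active = at 10 µM, mean starting fluorescence two-fold or more over control wells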;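 also: signal is the first read of a kinetic run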
Abs 340nm = compound absorbs light at 340 nm | compound absorbance at 340 nm, fold over control | fold change at 10 µM | 65,000 tested, under 10 active;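 active = at 10 µM dose, initial 340 nm absorbance at least 2 fold that of control wells; inactive = change under 2 fold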;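 also: initial absorbance extrapolated from kinetic A340 decline of NADH oxidation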
M1 agonist = activates the M1 muscarinic receptor | hit rate 3% among 64,000 | AID 626 | B-score at 10 µM | CHO-M1 cells, Fluo-4 calcium fluorescence, agonist mode; hits give high values;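 active = fluorescence rise, raw or as B-score row- and column-corrected plate score, outside the 99.7% band of its plate's samples, either direction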
Numbers without * were called inactive; i = inactive; · = not tested or not shown; + = active, no number.

SMILES	BAP1 block	WNV NS2B-NS3 inh	M1 antag	Fluor 339 460	Abs 340nm	M1 agonist
COc1ccc2c(c1)CCc1c(C(=O)NCCCn3ccnc3)noc1-2	i	-0.41	-0.57	1.3	1	-0.17
O=C(Nc1ccc(-c2nc3cc(NC(=O)C4CCCCC4)ccc3o2)cc1)C1CCCCC1	i	·	·	·	·	·
COc1ccc(C2C3=C(CCCC3=O)Nc3nc(SCc4ccccc4)nn32)cc1OC (stereo not given)	i	0.37	0.0036	1.3	1	0.029
NC(=O)c1ccccc1NC(=O)c1ccccc1CCc1ccccc1	i	·	·	·	·	·
COc1ccc(OC)c(CC(NC(C)=O)C(=O)NC2CCN(c3nc(C)cc(C)c3C#N)CC2)c1 (stereo not given)	i	0.1	0.66	2.8*	1	-0.24
C=CCOc1ccccc1C1C2=C(CC(C)(C)CC2=O)Nc2c1c(=O)n(C)c(=O)n2C (stereo not given)	i	1.4	-1.3	3.6*	1	-0.04
CC12CCC(=O)N1c1c(sc3nc(N4CCOCC4)c4c(c13)CCCC4)C(=O)N2 (stereo not given)	i	0.91	-0.25	2.4*	1.1	1.3
Cc1ccccc1-n1c(-c2ccc(C(C)(C)C)cc2)n[nH]c1=S	i	·	·	·	·	·
CCOc1cc2[nH]c(=O)n(CC3CCC(C(=O)NCCCOC)CC3)c(=O)c2cc1OCC (stereo not given)	·	1.3	0.47	2.1*	1	0.24
COCCCNC(=O)c1c(N)n(/N=C/c2cccs2)c2nc3ccccc3nc12	i	0.14	-0.02	2.3*	1.1	0.73
COc1cc(-c2nnc(-c3ccncc3)o2)ccc1OCc1ccccc1	i	0.58	-0.81	2.4*	1.1	1.2
COc1cccc(C(=O)Nc2ccc(Cl)c([N+](=O)[O-])c2)c1	i	·	·	·	·	·
COc1ccc(-c2nnc(NC(=O)c3ccc(S(=O)(=O)N4CCCc5ccccc54)cc3)o2)cc1	·	-0.35	0.078	2.1*	1.1	-0.19
O=C(CSc1ncnc2sc3c(c12)CCCC3)Nc1ccccc1Cl	i	·	·	·	·	·
CC(C)CNc1oc(-c2ccc(F)cc2)nc1C#N	·	0.71	-0.37	2.4*	1	0.92
CC(C)Oc1cccc(C(=O)Nc2ccc(Cl)c(-c3nc4ncccc4o3)c2)c1	i	·	·	·	·	·
CCOC(=O)CNC(=O)CSc1nnc(-c2ccco2)n1Cc1ccco1	·	-0.28	-0.084	1.1	1	0.24
O=c1oc2ccccc2cc1-c1nnc(-c2cccc(Br)c2)o1	·	1.5	-0.13	3.9*	1.1	0.16
O=C(Cc1ccccc1)Nc1nc2ccccc2[nH]1	i	-1.6	0.018	1.2	1	-0.018
COc1ccc2cc3cc(C(=O)NCCN4CCc5ccccc5C4)oc3nc2c1	i	3.1	-0.75	5.1*	1.1	0.93
O=c1[nH]c2c(cc1CNCCN1CCOCC1)c(-c1cccc(F)c1)nn2-c1ccccc1	i	0.63	-0.39	3.5*	1.1	-0.35
Cc1cc2c(cc1C)NC(c1cccc(C(F)(F)F)c1)C1=C(CC(C)(C)CC1=O)N2 (stereo not given)	i	·	·	·	·	·
Cc1ccc(C)c(S(=O)(=O)n2ccnc2)c1	i	·	·	·	·	·
COc1ccc(OC)c(-c2nnc(-c3ccc(C)o3)o2)c1	·	0.25	0.32	3.9*	1.1	-0.89
COc1ccc(-c2nnc3ccc(SCC(=O)N4CCN(c5ccccc5)CC4)nn23)cc1OC	i	0.88	-0.13	1.1	0.99	6*
SMILES	BAP1 block	WNV NS2B-NS3 inh	M1 antag	Fluor 339 460	Abs 340nm	M1 agonist
O=C1CSC(c2ccccc2[N+](=O)[O-])N1 (stereo not given)	i	·	·	·	·	·
Cc1cc(C)nc(SCC(=O)c2c[nH]c3ccccc23)n1	i	·	·	·	·	·
Cn1c2ccccc2c2ncn(Cc3ccco3)c(=O)c21	i	0.77	-0.44	2.9*	1.1	-0.038
CCSC1=N/C(=C\c2ccc(C(=O)O)cc2)C(=O)S1	i	-1.5	0.66	1.1	1.1	0.011
OC(COc1ccc2ccccc2c1Cl)CN1CCOCC1 (stereo not given)	i	0.54	0.0084	1.1	0.98	0.27
O=c1c2cc(Cl)ccc2oc2nc3n(c(=O)c12)CCCS3	i	0.72	0.49	2.6*	1.1	0.57
Fc1cccc(-n2c(-c3ccco3)nc3nc4ccccc4nc32)c1	·	0.16	0.087	3.6*	1.1	-0.43
COC(=O)C1=C(N)Oc2cc(C)n(CC3CCCO3)c(=O)c2C1c1ccccc1OC (stereo not given)	i	-0.91	-0.27	1.2	0.99	0.44
CCCCCCn1cnc2c(c1=O)c1nc3ccccc3nc1n2Cc1cccs1	·	0.97	1.6	2.3*	1.1	-0.98
Cc1ccc(-n2nc3cc(C)c(NC(=O)c4ccc(Br)cc4)cc3n2)cc1	i	·	·	·	·	·
COc1ccccc1NC(=O)CN1CCC(n2nnc3cc(F)ccc32)CC1	i	0.49	0.0082	1.1	1	-0.95
O=c1cc(C(F)(F)F)c2sc(N3CCCCC3)nc2[nH]1	·	1.6	-1.8	2.1*	1.1	-0.0024
CCOc1ccc(Cl)cc1S(=O)(=O)N1CCCCC1	i	·	·	·	·	·
Cc1ccc(-c2nnc3ccc(SCC(=O)N4CCCCC4)nn23)cc1	i	-0.5	0.017	1.2	0.98	0.017
O=C1Nc2ccc(I)cc2/C1=C/c1cc(Br)c(O)c(Br)c1	+	·	·	·	·	·
Cc1ccc(-c2cc(C(F)F)n3ncc(C(=O)NCc4ccco4)c3n2)cc1	·	-2.4	-0.076	2.3*	1.1	0.51
Cc1ccc(Cl)cc1NC(=O)COc1cc(C)c(Cl)c(C)c1	i	·	·	·	·	·
Cc1cc(C(=O)Nc2sc3c(c2C#N)CCC(C)C3)cs1 (stereo not given)	·	0.32	0.067	2*	1	-0.67
Cc1ccc(Cn2nnc(C(=O)Nc3cc(C)ccc3C)c2N)cc1	i	-0.19	1.8*	1.1	1	0.064
O=C(Nc1ccccc1C(F)(F)F)C(Cc1ccccc1)N1C(=O)c2ccccc2C1=O (stereo not given)	i	·	·	·	·	·
O=C(Nc1ccc(Br)cc1)c1ccc2c(c1)C(=O)N(c1cccc([N+](=O)[O-])c1)C2=O	i	·	·	·	·	·
Cc1ccc(C)c(-c2nc3cc(N)ccc3o2)c1	i	0.23	0.26	2.3*	1	0.54
CC1CCN(C(=O)CSc2ccc3nnc(-c4ccccc4)n3n2)CC1	i	-0.2	1.8	2.2*	0.99	-0.23
Cn1c2ccccc2c2c(C(=O)NCCCN3CCCC3=O)cn(C3CCCCC3)c(=O)c21	·	-0.68	-2.1	2.5*	1	-0.37
CCN(CC)CCN(Cc1cc2cc3c(cc2[nH]c1=O)OCCO3)C(=O)NC1CCCCC1	·	-0.51	-0.5	3.8*	1.1	-0.16
SMILES	BAP1 block	WNV NS2B-NS3 inh	M1 antag	Fluor 339 460	Abs 340nm	M1 agonist
CCOC(=O)COc1ccc(S(=O)(=O)NCc2ccco2)cc1	i	-0.73	-0.18	1.1	1.1	-0.97
COc1ccc2c(c1)-c1c(sn(-c3ccccc3C)c1=S)C(C)(C)N2	i	·	·	·	·	·
CCOC(=O)c1cc([N+](=O)[O-])sc1NC(=O)c1ccc(Oc2ccccc2)cc1	i	·	·	·	·	·
O=C(Nc1ccc(NC(=O)c2cccnc2)cc1)c1ccc(Br)cc1	i	·	·	·	·	·
CCn1cc(C(=O)Nc2cccc(C(=O)OC)c2)c(=O)c2ccc(C)nc21	i	-6.2*	-0.38	1.1	1	-0.19
O=C(c1cc2nc(-c3ccco3)cc(C(F)(F)F)n2n1)N1CCc2ccccc2C1	i	-0.46	0.033	2.2*	1.1	0.052
